In PubChem BioAssay (NCI):
Compounds without any hit were thinned out: in the full panel of roughly 79,000, 15% have a hit. Unmarked numbers belong to inactive results. Active and inactive are the calls of the source. No stated cut-off is given here; in the data, active means growth inhibition above about 70%; inactive means the rest.

Legend:
[1] = NCI Yeast Anticancer Drug Screen. Data for the mlh1 strain (AID 171);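 further: 0% = growth of vehicle-treated control cultures of the same strain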; conditions: S. cerevisiae mlh1 strain growth inhibition, stronger effect = higher value
Outline: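 Test agents were incubated with yeast bearing a defined DNA damage repair or cell cycle control alteration; values are growth inhibition normalised to vehicle-treated cultures.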

[2] = NCI Yeast Anticancer Drug Screen. Data for the mlh1 rad18 strain (AID 175); conditions: S. cerevisiae mlh1 rad18 strain growth inhibition, stronger effect = higher value
Outline: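 A repair-deficient yeast strain is exposed to test compound, and growth is scored relative to vehicle-treated controls.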

[3] = NCI Yeast Anticancer Drug Screen. Data for the rad18 strain (AID 177); conditions: S. cerevisiae rad18 mutant growth inhibition, stronger effect = higher value
Outline: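 DNA-repair-defective yeast; compound treatment; growth inhibition scored against vehicle.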

[4] = NCI Yeast Anticancer Drug Screen. Data for the rad52 strain (AID 147);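 further: 0% = growth of vehicle-treated control cultures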; conditions: S. cerevisiae rad52 mutant growth inhibition, stronger effect = higher value
Outline: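 Growth of repair-deficient yeast cells was compared between compound-treated and vehicle-treated cultures to give percent inhibition.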

[5] = NCI Yeast Anticancer Drug Screen. Data for the wt1 strain (AID 149);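 further: 0% = growth of vehicle-treated wt1 cultures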; conditions: S. cerevisiae wt1 strain (SPY 50644) growth inhibition, stronger effect = higher value
Outline: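 wt1 strain grown with compound or vehicle; inhibition taken from the growth difference.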

[6] = NCI Yeast Anticancer Drug Screen. Data for the rad50EPP+ strain (AID 151);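 further: 0% = growth of vehicle-treated control cultures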; conditions: S. cerevisiae rad50 mutant strain, stronger effect = higher value
Outline: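 Measured: growth inhibition of rad50EPP+ yeast. Reference: vehicle-treated controls. Screen uses strains with defined genetic alterations in DNA damage repair or cell cycle control.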

[7] = NCI Yeast Anticancer Drug Screen. Data for the mgt1 strain (AID 153); conditions: S. cerevisiae mgt1 mutant growth inhibition, stronger effect = higher value
Outline: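 Compounds were applied to mgt1 mutant yeast, and growth was then compared against vehicle-treated control cultures to give percent inhibition.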

[8] = NCI Yeast Anticancer Drug Screen. Data for the rad50 strain (AID 155);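 further: 0% = growth of vehicle-only cultures of the same strain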; conditions: S. cerevisiae rad50 strain growth inhibition, stronger effect = higher value
Outline: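 DNA repair mutant yeast, compound exposure, growth read-out; inhibition is taken relative to vehicle.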

[9] = NCI Yeast Anticancer Drug Screen. Data for the mec2-1 strain (AID 157); conditions: S. cerevisiae mec2-1 strain, stronger effect = higher value
Outline: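 Compounds were applied to mec2-1 yeast cells. Their growth was then compared with that of vehicle-treated cultures to give growth inhibition.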

[10] = NCI Yeast Anticancer Drug Screen. Data for the rad14 strain (AID 159);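 further: 0% = growth of vehicle-treated control cultures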; conditions: S. cerevisiae rad14 strain growth inhibition, stronger effect = higher value
Outline: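 DNA repair-defective yeast, compound-exposed; % growth inhibition derived by comparison with vehicle-treated controls.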

[11] = NCI Yeast Anticancer Drug Screen. Data for the sgs1 mgt1 strain (AID 161);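 further: 0% = growth of cultures given vehicle only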; conditions: S. cerevisiae sgs1 mgt1 strain, stronger effect = higher value
Outline: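 Growth of a repair-deficient yeast mutant was monitored after compound treatment and expressed as inhibition relative to vehicle-treated cultures.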

[12] = NCI Yeast Anticancer Drug Screen. Data for the CLN2oe strain (AID 163);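 further: 0% = growth of vehicle-only control cultures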; conditions: S. cerevisiae CLN2oe strain, stronger effect = higher value
Outline: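 Cells of an engineered yeast line with disturbed cell-cycle regulation are treated with compound. Inhibition of growth is then calculated relative to the vehicle-treated reference.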

[13] = NCI Yeast Anticancer Drug Screen. Data for the bub3 strain (AID 167); conditions: S. cerevisiae bub3 mutant strain, stronger effect = higher value
Outline: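 In this screen, a yeast mutant lacking normal mitotic checkpoint function is challenged with compound. Relative growth versus vehicle gives the inhibition value.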

[14] = NCI Yeast Anticancer Drug Screen. Data for the wt2 strain (AID 169);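 further: 0% = growth of vehicle-treated yeast cultures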; conditions: S. cerevisiae wt2 strain growth inhibition, stronger effect = higher value
Outline: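 Growth of compound-treated yeast is measured and expressed as inhibition relative to vehicle-only controls.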

[15] = NCI Yeast Anticancer Drug Screen. Data for the sgs1 strain (AID 173);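 further: 0% = growth of vehicle-only control cultures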; conditions: S. cerevisiae sgs1 mutant, stronger effect = higher value
Outline: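 Strain with an altered DNA repair or cell cycle pathway exposed to compound. Growth then measured. Value = inhibition versus vehicle control.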

[16] = at 5.0 µM (retest, dose inferred, filed as 0.5)
[17] = at 50.0 µM (retest, dose inferred, filed as 5.0)

Cc1cccc(C(C)(C)C)c1NC(=O)C(C#N)C1=C(Cl)C(=O)c2ccccc2C1=O (stereo not drawn)
growth inhibition ([1]; at 1.2 µM): 17% | growth inhibition ([1]; at 3.7 µM): 22% | growth inhibition ([1]; at 11.0 µM): 56% | growth inhibition ([1]; at 33.0 µM): 99% (active) | growth inhibition ([1]; at 100.0 µM): 98% (active) | growth inhibition [2, 16]: 11% | growth inhibition [2, 17]: 97% (active) | growth inhibition ([2]; at 50.0 µM): 89.5% (active) | growth inhibition ([3]; at 1.2 µM): -6% | growth inhibition ([3]; at 3.7 µM): 34% | growth inhibition ([3]; at 11.0 µM): 59% | growth inhibition ([3]; at 33.0 µM): 98% (active) | growth inhibition ([3]; at 100.0 µM): 97% (active)

Cc1cc2c(cc1C)[n+]([O-])c(-c1nc3ccccc3s1)c(N)[n+]2[O-]
growth inhibition ([4]; at 1.2 µM): 2% | growth inhibition ([4]; at 3.7 µM): 10% | growth inhibition ([4]; at 11.0 µM): 20% | growth inhibition ([4]; at 33.0 µM): 35% | growth inhibition ([4]; at 100.0 µM): 88% (active) | growth inhibition ([5]; at 1.2 µM): 10% | growth inhibition ([5]; at 3.7 µM): 13% | growth inhibition ([5]; at 11.0 µM): 17% | growth inhibition ([5]; at 33.0 µM): 20% | growth inhibition ([5]; at 100.0 µM): 25% | growth inhibition ([6]; at 1.2 µM): 1% | growth inhibition ([6]; at 3.7 µM): 15% | growth inhibition ([6]; at 11.0 µM): 44% | growth inhibition ([6]; at 33.0 µM): 82% (active) | growth inhibition ([6]; at 100.0 µM): 97% (active) | growth inhibition ([7]; at 1.2 µM): 11% | growth inhibition ([7]; at 3.7 µM): 18% | growth inhibition ([7]; at 11.0 µM): 23% | growth inhibition ([7]; at 33.0 µM): 40% | growth inhibition ([7]; at 100.0 µM): 94% (active) | growth inhibition ([8]; at 1.2 µM): 0% | growth inhibition ([8]; at 3.7 µM): 10% | growth inhibition [8, 16]: 3% | growth inhibition ([8]; at 11.0 µM): 23% | growth inhibition ([8]; at 33.0 µM): 40% | growth inhibition [8, 17]: 58% | growth inhibition ([8]; at 50.0 µM): 87.8% (active) | growth inhibition ([8]; at 100.0 µM): 93% (active) | growth inhibition ([9]; at 1.2 µM): 11% | growth inhibition ([9]; at 3.7 µM): 21% | growth inhibition [9, 16]: 23% | growth inhibition ([9]; at 11.0 µM): 26% | growth inhibition ([9]; at 33.0 µM): 37% | growth inhibition [9, 17]: 79% (active) | growth inhibition ([9]; at 50.0 µM): 76% (active) | growth inhibition ([9]; at 100.0 µM): 97% (active) | growth inhibition ([10]; at 1.2 µM): 1% | growth inhibition ([10]; at 3.7 µM): 14% | growth inhibition ([10]; at 11.0 µM): 22% | growth inhibition ([10]; at 33.0 µM): 29% | growth inhibition ([10]; at 100.0 µM): 85% (active) | growth inhibition [11, 16]: 28% | growth inhibition [11, 17]: 89% (active) | growth inhibition ([11]; at 50.0 µM): 80.6% (active) | growth inhibition ([12]; at 1.2 µM): -1% | growth inhibition ([12]; at 3.7 µM): 5% | growth inhibition ([12]; at 11.0 µM): 18% | growth inhibition ([12]; at 33.0 µM): 10% | growth inhibition ([12]; at 100.0 µM): 25% | growth inhibition ([13]; at 1.2 µM): 11% | growth inhibition ([13]; at 3.7 µM): 32% | growth inhibition [13, 16]: 47% | growth inhibition ([13]; at 11.0 µM): 46% | growth inhibition ([13]; at 33.0 µM): 53% | growth inhibition [13, 17]: 92% (active) | growth inhibition ([13]; at 50.0 µM): 93.7% (active) | growth inhibition ([13]; at 100.0 µM): 96% (active) | growth inhibition ([14]; at 1.2 µM): 14% | growth inhibition ([14]; at 3.7 µM): 18% | growth inhibition ([14]; at 11.0 µM): 18% | growth inhibition ([14]; at 33.0 µM): 21% | growth inhibition ([14]; at 100.0 µM): 58% | growth inhibition ([1]; at 1.2 µM): 6% | growth inhibition ([1]; at 3.7 µM): 14% | growth inhibition ([1]; at 11.0 µM): 17% | growth inhibition ([1]; at 33.0 µM): 20% | growth inhibition ([1]; at 100.0 µM): 55% | growth inhibition ([15]; at 1.2 µM): 10% | growth inhibition ([15]; at 3.7 µM): 21% | growth inhibition ([15]; at 11.0 µM): 24% | growth inhibition ([15]; at 33.0 µM): 39% | growth inhibition ([15]; at 100.0 µM): 79% (active) | growth inhibition [2, 16]: 33% | growth inhibition [2, 17]: 90% (active) | growth inhibition ([2]; at 50.0 µM): 94.9% (active)

Cc1ccc(Cl)cc1NC(=O)OCCN(C)C(=O)Nc1cc(Cl)ccc1C
growth inhibition ([4]; at 1.2 µM): 7% | growth inhibition ([4]; at 3.7 µM): -12% | growth inhibition ([4]; at 11.0 µM): -36% | growth inhibition ([4]; at 33.0 µM): -21% | growth inhibition ([4]; at 100.0 µM): -1% | growth inhibition ([5]; at 1.2 µM): -30% | growth inhibition ([5]; at 3.7 µM): -35% | growth inhibition ([5]; at 11.0 µM): -38% | growth inhibition ([5]; at 33.0 µM): -30% | growth inhibition ([5]; at 100.0 µM): 34% | growth inhibition ([6]; at 1.2 µM): -26% | growth inhibition ([6]; at 3.7 µM): -20% | growth inhibition ([6]; at 11.0 µM): -14% | growth inhibition ([6]; at 33.0 µM): -6% | growth inhibition ([6]; at 100.0 µM): -11% | growth inhibition ([7]; at 1.2 µM): -29% | growth inhibition ([7]; at 3.7 µM): -28% | growth inhibition ([7]; at 11.0 µM): -29% | growth inhibition ([7]; at 33.0 µM): -24% | growth inhibition ([7]; at 100.0 µM): 2% | growth inhibition ([8]; at 1.2 µM): -26% | growth inhibition ([8]; at 3.7 µM): -34% | growth inhibition [8, 16]: 57% | growth inhibition ([8]; at 11.0 µM): -35% | growth inhibition ([8]; at 33.0 µM): -31% | growth inhibition [8, 17]: 95% (active) | growth inhibition ([8]; at 50.0 µM): 86% (active) | growth inhibition ([8]; at 100.0 µM): 19% | growth inhibition ([9]; at 1.2 µM): -28% | growth inhibition ([9]; at 3.7 µM): -34% | growth inhibition [9, 16]: 57% | growth inhibition ([9]; at 11.0 µM): -36% | growth inhibition ([9]; at 33.0 µM): -31% | growth inhibition [9, 17]: 93% (active) | growth inhibition ([9]; at 50.0 µM): 61% | growth inhibition ([9]; at 100.0 µM): -21% | growth inhibition ([10]; at 1.2 µM): -26% | growth inhibition ([10]; at 3.7 µM): -25% | growth inhibition ([10]; at 11.0 µM): -31% | growth inhibition ([10]; at 33.0 µM): -39% | growth inhibition ([10]; at 100.0 µM): -15% | growth inhibition [11, 16]: -29% | growth inhibition [11, 17]: 32% | growth inhibition ([11]; at 50.0 µM): 37.6% | growth inhibition ([12]; at 1.2 µM): -48% | growth inhibition ([12]; at 3.7 µM): -28% | growth inhibition ([12]; at 11.0 µM): -48% | growth inhibition ([12]; at 33.0 µM): -33% | growth inhibition ([12]; at 100.0 µM): -26% | growth inhibition ([13]; at 1.2 µM): -39% | growth inhibition ([13]; at 3.7 µM): -39% | growth inhibition [13, 16]: 13% | growth inhibition ([13]; at 11.0 µM): -42% | growth inhibition ([13]; at 33.0 µM): -36% | growth inhibition [13, 17]: 56% | growth inhibition ([13]; at 50.0 µM): 46.9% | growth inhibition ([13]; at 100.0 µM): 13% | growth inhibition ([14]; at 1.2 µM): -37% | growth inhibition ([14]; at 3.7 µM): -27% | growth inhibition ([14]; at 11.0 µM): -23% | growth inhibition ([14]; at 33.0 µM): -8% | growth inhibition ([14]; at 100.0 µM): 6% | growth inhibition ([1]; at 1.2 µM): -24% | growth inhibition ([1]; at 3.7 µM): -36% | growth inhibition ([1]; at 11.0 µM): -33% | growth inhibition ([1]; at 33.0 µM): -30% | growth inhibition ([1]; at 100.0 µM): 11% | growth inhibition ([15]; at 1.2 µM): -22% | growth inhibition ([15]; at 3.7 µM): -21% | growth inhibition ([15]; at 11.0 µM): -23% | growth inhibition ([15]; at 33.0 µM): -15% | growth inhibition ([15]; at 100.0 µM): 8% | growth inhibition [2, 16]: 45% | growth inhibition [2, 17]: 98% (active) | growth inhibition ([2]; at 50.0 µM): 62% | growth inhibition ([3]; at 1.2 µM): -27% | growth inhibition ([3]; at 3.7 µM): -35% | growth inhibition ([3]; at 11.0 µM): -33% | growth inhibition ([3]; at 33.0 µM): -37% | growth inhibition ([3]; at 100.0 µM): 15%
